Growth data for 24 compounds are collected here from PubChem BioAssay (NCI).

Several values for one entry are separate records, joined by “and”; a condition that tells them apart may be missing. Equal values may be shown once. The panel holds about 83,000 compounds, 20% with a hit somewhere; the sample as a whole holds those more often.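 Single-dose data. Exposure time 48 hours. Values below 10 considered active.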 Activity calls are given as the source filed them.

This assay relates to UACC-62 melanoma. In words: NCI-60 one-dose screen, 48 h (100 = growth as untreated, 0 = no growth, -100 = all killed). The following applies: 10 µM unless noted.
`CCOc1cc2c(cc1O)/C(=N/NS(=O)(=O)c1ccc(C)cc1)C[C@@H]1[C@@H]2CC[C@]2(C)[C@@H](O)CC[C@@H]12`: the growth is -88.9% [100 µM] (active). The value for `CC(C)=CCc1c(OC(=O)c2c(C)cc(O)cc2O)cc(CO)c(CO)c1O` was -76.6% [100 µM] (active) and -100% [100 µM] (active); that for `CCCCCCCCCCCCC/C=C/[C@H]1[C@@H](C(=O)OC)N1S(=O)c1ccc(C)cc1` (some centres undefined) was 64.8% [100 µM] (inactive) and 3.51% [100 µM] (active); that for `COC(=O)/C=C\C(C#N)(C#N)N=Cc1ccsc1` was -87.5% [100 µM] (active) and -74.6% [100 µM] (active). The figure for `NC(=S)Nc1[nH]c(=S)nc2c1SC1=N/C(=C\c3ccco3)C(=O)N12` is 25.1% [100 µM] (inactive) and 18.6% [100 µM] (inactive). The value for `COc1ccc2cc1Oc1ccc(cc1)C[C@@H]1c3cc(c(OC)cc3CCN1C)Oc1c(OC)c(OC)cc3c1[C@H](C2)N(C)CC3` was 20.3% [100 µM] (inactive) and -83.9% [100 µM] (active); that for `COC(=O)c1cnn2c1n[n+]([O-])c1ccccc12` was 72.4% [100 µM] (inactive) and -65.7% [100 µM] (active).

Turning to `O=C(O)c1n[nH]nc1Cl`, the growth was 43.6% [100 µM] (inactive) and 103% [100 µM] (inactive). The value for `COc1ccc(N=C(C)C(C)=Nc2ccc(OC)cc2)cc1` was 9.18% [100 µM] (active) and 4.99% [100 µM] (active).

In the case of `C=C1C(=O)O[C@H]2C[C@@]3(C)[C@H](O)CCC(=C)[C@@H]3[C@@H](OC(C)=O)[C@H]12`, the growth was -98.5% [100 µM] (active) and -92.2% [100 µM] (active). The figure for `Cc1ccc(OCC2OC(n3cnc4nc(N)nc(Cl)c43)CC2Oc2ccc(C)cc2)cc1` (centres undefined) is 50.4% [100 µM] (inactive) and -64% [100 µM] (active); for `C/C=C1\NC(=O)[C@H]2CSSCCC=C[C@H](CC(=O)N[C@H](C(C)C)C(=O)N2)OC(=O)[C@H](C(C)C)NC1=O` it is -83.2% [0.1 µM] (active) and -98.1% [0.1 µM] (active); for `COC(=O)c1cc(C#N)[nH]c1-c1ccsc1` it is 67.3% [100 µM] (inactive) and 25.1% [100 µM] (inactive).

As for `Clc1ccc(C2C3COc4ccccc4C3=NN2c2ccccc2)cc1` (centres undefined), the growth is 37.4% [100 µM] (inactive) and 0.301% [100 µM] (active). The figure for `CC(=N/N=C/c1ccccn1)/C(C)=N/N=C(C)/C(C)=N/N=C(C)/C(C)=N/N=C(C)/C(C)=N\N=C\c1ccccn1` is 92.9% [100 µM] (inactive) and 85% [100 µM] (inactive); for `COc1cc2c3cc1Oc1c(OC)c(OC)cc4c1C(Cc1ccc(O)c(c1)-c1cc(ccc1OC)CC3N(C)CC2)N(C)CC4` (centres undefined) it is -88% [100 µM] (active) and -95.6% [100 µM] (active). The value for `COc1c(O)ccc(C2=Cc3ccc(O)cc3OC2)c1OC` was -72.2% [100 µM] (active) and -24.7% [100 µM] (active); that for `Cc1ccc2c(/C=C/c3ccc(N(C)C)cc3)ccc(C(C)C)cc1-2` was 68.4% [100 µM] (inactive) and 58.1% [100 µM] (inactive); that for `CC(C)=CC(O)C/C(C)=C/CC/C(C)=C/CCC1(C)C(CCCO)/C(=C(/C)C=O)CCC1(C)O` (centres undefined) was -21.5% [100 µM] (active) and 2.9% [100 µM] (active).

Consider `CCC/C(Cl)=N/OC(=O)Nc1cccc(F)c1`, for which the growth was -86.8% [100 µM] (active) and -100% [100 µM] (active).

As to `CNC(=S)c1nnsc1N`, the growth is 70.7% [100 µM] (inactive) and -2.69% [100 µM] (active). The value for `Clc1ccc(C2NN=C3c4ccccc4OCC32)cc1` (centres undefined) was 4.4% [100 µM] (active) and -69.2% [100 µM] (active); that for `C=CC1=C(C)C2=NC1=CC1=NC(=C(CC)/C1=C\O)C=C1N=C3C(=C1C)C(=O)[C@H](C(=O)OC)C3=C1NC(=C2)[C@@H](C)[C@@H]1CCC(=O)O` was -28.7% [100 µM] (active) and 0.467% [100 µM] (active); that for `Cc1ccc(NC(=O)/C(Cc2cc(=O)oc3cc(O)ccc23)=N\NC(C)(C)C)cc1C` was 87.9% [100 µM] (inactive) and 92.2% [100 µM] (inactive).
